High-throughput results deposited in PubChem BioAssay by National Center for Advancing Translational Sciences (NCATS).
Rows were chosen to be rich in hits. Some 10% of all compounds tested hit in one or more screens of this group.
HEK cytotox: cytotoxic compounds in HEK 293 cells. HEK 293 viability, ATP luminescence (CellTiter-Glo), 48-72 h. Potency, µM (highest dose often 115 µM), actives largely listed as inhibitors. 94,000 compounds, 6.6% hits; further: nearly all actives have a fitted effect of over 60% in size
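Luminescence from cellular ATP, measured with CellTiter-Glo, indicates HEK 293 viability. Cells plated at 250 cells/well are treated with compound for 48 or 72 hr at 37 degree Celsius before reagent addition.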
FLuc inh: Photinus pyralis luciferase inhibition. P08659. purified P. pyralis luciferase, luminescence, biochemical. Potency, µM (titrated, usually from 115 µM), usual class: inhibitors. 76,000 compounds, 2.5% hits. AID 1347043; further: nearly all actives have a fitted effect of over 65% in size
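Luminescence read by CCD imaging after purified firefly luciferase (10nM final) was added to substrate buffer holding 10uM D-luciferin and 10uM ATP, pH 7.5, pre-dosed with compound.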
hNpr1 antagonist: blocks ANP-stimulated signaling of human Npr1 receptor; P16066; HEK293 hNpr1 GloSensor cGMP, ANP-stimulated luminescence; Potency, µM (top dose mostly 46.3 µM), usual class: inhibitors; 76,000 compounds, 1.6% hits; calls by dose curve; further: nearly all actives have a fitted effect of over 60% in size
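Compound pre-incubated 30 min at room temperature on GloSensor-loaded HEK293 cells stably carrying hNpr1 and the pGS-40F cGMP biosensor. Stimulation uses hNppA at 0.1 nM final; luminescence is taken at baseline and 20 min post-agonist.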
GPT2 inh: blocks human glutamate pyruvate transaminase 2; Q8TD30; 100,000 compounds, 0.25% hits; Recombinant GPT2, coupled pyruvate oxidase/HRP Amplex Red fluorescence; Potency, µM (titrated, usually from 57.7 µM), actives largely listed as inhibitors; further: nearly all actives have a fitted effect of over 60% in size
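Fluorescence read-out: pyruvate from GPT2 turnover coupled to pyruvate oxidase, HRP and Amplex Red (0.2mM ThPP, 0.2U/mL PO and HRP, 50uM Amplex final). Substrates 250uM a-KG, 2mM L-alanine; enzyme 10ng/uL; 30 min RT.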
NIH3T3 tox: NIH 3T3 cell cytotoxicity | AID 1345082 | NIH 3T3 viability, CellTiter-Glo ATP luminescence, 48-72 h | Potency, µM (doses to about 96.7 µM), usual class: inhibitors | 94,000 compounds, 4.3% hits; further: nearly all actives have a fitted effect of over 55% in size
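Cytotoxicity is measured as loss of cellular ATP: NIH 3T3 cells (400/well) are exposed to compound for 48 or 72 hr at 37 °C, then CellTiter-Glo luminescence is imaged after 10 min at room temperature.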
NPR1 antag cnf: confirmation of human Npr1 natriuretic peptide receptor antagonists; HEK293 hNpr1 cGMP GloSensor luminescence, ANP-stimulated; shares compounds with hNpr1 antagonist; Potency, µM (top dose mostly 57.6 µM), usual class: inhibitors; AID 1347044; 1,400 compounds, 76% hits; calls by dose curve; further: nearly all actives have a fitted effect of over 70% in size
NPR2 antag: hNpr2 antagonism, selectivity versus Npr1; shares compounds with hNpr1 antagonist; HEK293 hNpr2 GloSensor cGMP luminescence, CNP-stimulated; Potency, µM (top dose mostly 57.6 µM), hits mostly inhibitors; 1,400 compounds, 67% hits; calls by dose curve; further: nearly all actives have a fitted effect of over 70% in size
Target sequence (P20594 whole entry, looked up): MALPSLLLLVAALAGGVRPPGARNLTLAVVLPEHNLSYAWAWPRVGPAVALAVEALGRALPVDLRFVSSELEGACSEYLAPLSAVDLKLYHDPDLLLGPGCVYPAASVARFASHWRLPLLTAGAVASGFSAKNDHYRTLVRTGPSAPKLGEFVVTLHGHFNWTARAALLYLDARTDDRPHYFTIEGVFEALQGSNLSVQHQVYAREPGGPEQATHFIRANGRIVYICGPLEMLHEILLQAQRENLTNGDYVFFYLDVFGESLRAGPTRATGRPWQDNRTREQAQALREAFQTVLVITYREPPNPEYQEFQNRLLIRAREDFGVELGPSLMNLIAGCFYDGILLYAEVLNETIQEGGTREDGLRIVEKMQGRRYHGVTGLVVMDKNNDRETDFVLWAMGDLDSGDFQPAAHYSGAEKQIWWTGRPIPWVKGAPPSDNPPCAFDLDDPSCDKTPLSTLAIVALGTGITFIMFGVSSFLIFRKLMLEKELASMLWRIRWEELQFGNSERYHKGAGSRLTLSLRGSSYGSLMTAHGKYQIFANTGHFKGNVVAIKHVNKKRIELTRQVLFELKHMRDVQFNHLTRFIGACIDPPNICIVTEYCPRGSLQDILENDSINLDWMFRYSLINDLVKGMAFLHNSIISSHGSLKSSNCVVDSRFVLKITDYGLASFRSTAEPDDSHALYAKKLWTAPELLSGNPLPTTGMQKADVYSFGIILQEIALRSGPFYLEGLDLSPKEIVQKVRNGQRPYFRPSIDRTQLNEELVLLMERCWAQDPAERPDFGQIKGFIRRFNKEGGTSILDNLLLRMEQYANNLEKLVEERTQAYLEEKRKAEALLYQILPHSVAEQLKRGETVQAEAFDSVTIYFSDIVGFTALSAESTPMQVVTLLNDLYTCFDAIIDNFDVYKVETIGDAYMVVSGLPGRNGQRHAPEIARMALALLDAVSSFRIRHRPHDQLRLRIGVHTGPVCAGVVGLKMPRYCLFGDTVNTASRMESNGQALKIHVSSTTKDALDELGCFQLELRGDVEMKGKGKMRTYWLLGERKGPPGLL
FLuc counter: FLuc enzyme inhibition, Npr1 counter-screen | shares compounds with hNpr1 antagonist | purified FLuc enzyme, luminescence, Km substrate | Potency, µM (titrated, usually from 57.6 µM), hits mostly inhibitors | 1,400 compounds, 0.7% hits | AID 1347047; further: series mostly up to about 58 µM
GloSensor cGMP: control cell line activity, Npr1 antagonist counter-screen. shares compounds with hNpr1 antagonist. HEK293 GloSensor cGMP, SNP-stimulated, luminescence. Potency, µM (doses to about 57.6 µM), usual class: inhibitors. 1,400 compounds, 69% hits; calls by dose curve; further: nearly all actives have a fitted effect of over 70% in size
Numbers stand for hits. Unless noted, the call rests on the fitted dose curve; in most records, active means well fitted curve in the direction sought with a large enough effect; inconclusive means small, poorly fitted or top-dose-only effect, or another doubt; inactive means no such curve, though single readings can be large; an effect the other way counts as inactive or inconclusive.

`Cc1ccccc1C(=O)N1CCCN(c2cc(-c3ccc(F)cc3)[nH]n2)CC1` gave HEK cytotox inconclusive, FLuc inh inactive, hNpr1 antagonist inactive, GPT2 inh inactive and NIH3T3 tox inactive.
For Cc1cccc(N2CCN(C(=O)CCc3ccnc(N4CCCC4)c3)CC2)c1 the results were HEK cytotox inconclusive, FLuc inh inactive, hNpr1 antagonist inactive, GPT2 inh inactive and NIH3T3 tox inactive.
Screening O=C(O)C1Cc2nc[nH]c2CN1C(=O)CC1CCS(=O)(=O)CC1 (centres undefined) returned HEK cytotox inactive, FLuc inh inactive, hNpr1 antagonist inactive, GPT2 inh inactive and NIH3T3 tox inactive.
For CC(C)c1nncn1C1CCN(S(=O)(=O)c2cccc(Cl)c2)CC1 the results were HEK cytotox inactive, FLuc inh inactive, hNpr1 antagonist inconclusive, GPT2 inh inactive, NIH3T3 tox inactive, NPR1 antag cnf inconclusive, NPR2 antag inconclusive, FLuc counter inactive and GloSensor cGMP 24µM.
FC(F)(F)c1ccc(O[C@H]2COCCN(c3nc4ccccc4o3)C2)nc1 was read as HEK cytotox 100µM, FLuc inh inactive, hNpr1 antagonist 35.5µM, GPT2 inh inactive, NIH3T3 tox inconclusive, NPR1 antag cnf 39.6µM, NPR2 antag 35.3µM, FLuc counter inactive and GloSensor cGMP 35.3µM.
For O=C(C[C@@H]1CCNC[C@@H]1Cc1cc(COc2ccccc2)on1)NCc1cccnc1 the results were HEK cytotox inactive, FLuc inh inactive, hNpr1 antagonist inactive, GPT2 inh inactive and NIH3T3 tox inactive.
Screening O=C(CCCc1ccccc1)N1CCC(Cc2nc(-c3ccc(F)cc3)no2)CC1 returned HEK cytotox inconclusive, FLuc inh inactive, hNpr1 antagonist 7.9µM, GPT2 inh inactive, NIH3T3 tox inconclusive, NPR1 antag cnf 11µM, NPR2 antag 12µM, FLuc counter inactive and GloSensor cGMP 11µM.
`O=C(NCc1ccccc1)NC[C@H]1Cn2cc(-c3ccccc3)nc2CO1` gave HEK cytotox inconclusive, FLuc inh inactive, hNpr1 antagonist inactive, GPT2 inh inactive and NIH3T3 tox inconclusive.
Screening COc1cccc(F)c1-c1ncc2c(n1)OCCN(c1cccc(C(F)(F)F)c1)C2=O returned HEK cytotox inconclusive, FLuc inh inactive, hNpr1 antagonist inactive, GPT2 inh inactive and NIH3T3 tox inconclusive.
Screening O=S(=O)(c1ccc(F)cc1)N1CCOC[C@H](Oc2ccc(C(F)(F)F)cn2)C1 returned HEK cytotox inconclusive, FLuc inh inactive, hNpr1 antagonist inconclusive, GPT2 inh inactive and NIH3T3 tox inconclusive.
Cc1c(-c2ccccc2)[nH]c2c(CNC(=O)CCn3cnnn3)cc(Cl)cc12 was read as HEK cytotox inconclusive, FLuc inh inconclusive, hNpr1 antagonist inactive, GPT2 inh inactive and NIH3T3 tox inconclusive.
Screening CC1=C(C(=O)OC(C)C)C(c2ccccc2Cl)N2C(CC(=O)NCC3CC3)=CSC2=N1 (centres undefined) returned HEK cytotox inconclusive, FLuc inh inactive, hNpr1 antagonist 11µM, GPT2 inh inactive, NIH3T3 tox inconclusive, NPR1 antag cnf inconclusive, NPR2 antag 22µM, FLuc counter inactive and GloSensor cGMP inconclusive.
Screening CC(=O)N(C)CCc1noc(C2CN(C(=O)COc3ccccc3)C2)n1 returned HEK cytotox inactive, FLuc inh inactive, hNpr1 antagonist inactive, GPT2 inh inactive and NIH3T3 tox inactive.
Screening O=C(NCCc1ccccn1)c1cc2n(n1)CC(c1ccc(Br)cc1)OC2 (centres undefined) returned HEK cytotox inconclusive, FLuc inh inactive, hNpr1 antagonist 11µM, GPT2 inh inactive, NIH3T3 tox inconclusive, NPR1 antag cnf 22µM, NPR2 antag 24µM, FLuc counter inactive and GloSensor cGMP 24µM.
O=C(c1ccc(Cl)cc1)N1CCN(c2cc(-c3ccc(Cl)cc3)[nH]n2)CC1 was read as HEK cytotox 39.8µM, FLuc inh inactive, hNpr1 antagonist 11.2µM, GPT2 inh inactive, NIH3T3 tox 31.6µM, NPR1 antag cnf 21.7µM, NPR2 antag 21.7µM, FLuc counter inactive and GloSensor cGMP 21.7µM.
For COc1ccc(-c2ccc3c(c2)C(=O)N2CCN(C(=O)c4cnccn4)C[C@H]2C(=O)N3)cc1 the results were HEK cytotox inactive, FLuc inh inconclusive, hNpr1 antagonist inactive, GPT2 inh inactive and NIH3T3 tox inactive.
Screening O=C(CCC1CCN(S(=O)(=O)c2ccc(F)cc2)CC1)NCc1nc2ccccc2[nH]1 returned HEK cytotox inconclusive, FLuc inh inactive, hNpr1 antagonist 11.2µM, GPT2 inh inactive, NIH3T3 tox inactive, NPR1 antag cnf 19.3µM, NPR2 antag 21.7µM, FLuc counter inactive and GloSensor cGMP 15.3µM.
`CNC(=O)c1[nH]nc2c1C(c1cc(OC)ccc1-n1cccn1)CC(=O)N2` (centres undefined) gave HEK cytotox inactive, FLuc inh inactive, hNpr1 antagonist inactive, GPT2 inh inactive and NIH3T3 tox inactive.
For O=C(C1CCCN1[S+](=O)([O-])c1cccc(C(F)(F)F)c1)N1CCC(c2nc3ccncc3[nH]2)C1 (centres undefined) the results were HEK cytotox inactive, GPT2 inh inactive and NIH3T3 tox inactive.
For COc1ccc2ccc(OCc3nc(C(=O)N(C)CC4CCCO4)co3)cc2c1 (centres undefined) the results were HEK cytotox inconclusive, FLuc inh inconclusive, hNpr1 antagonist inactive, GPT2 inh inactive and NIH3T3 tox inconclusive.
`Cc1ccc(CNC(=O)N2CCC(Cc3ccc(C(=O)NC4CC4)cc3)CC2)cc1` gave HEK cytotox inconclusive, FLuc inh inactive, hNpr1 antagonist inconclusive, GPT2 inh inactive, NIH3T3 tox inconclusive, NPR1 antag cnf inconclusive, NPR2 antag inconclusive, FLuc counter inactive and GloSensor cGMP inconclusive.
